# According to PubChem BioAssay AID651871 (Sanford-Burnham Center for Chemical Genomics, 2012):
# Several values for one entry are separate records, joined by “and”; a condition that tells them apart may be missing. Equal values may be shown once.
# System: HL-1
# Test: cardiomyocyte survival under oxidative or metabolic stress – cell-based, panel, H9c2 and HL-1, ATP luminescence, set 2, SAR follow-up (AID 651871);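 note: cells exposed to stressor for 2 h before ATP readout; reference of the scale not given here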
# Conditions: H9c2/HL-1 cardiomyocytes, 2-deoxyglucose stress, with 2-deoxyglucose, run 11, at 79 µM (top of the series)
row,SMILES,activity (protection/inhibition)
1,CCOC(=O)c1cccc(NC(=O)CNC(=O)c2cc(-c3cc(OC)c(OC)c(OC)c3)nc3ccccc23)c1,66.5%
2,COc1ccc2c(c1OC)C(=O)N1c3ccccc3C(=O)N(Cc3cccc(Cl)c3Cl)C21 (stereo not drawn),42.6% and -9.56%
3,COc1ccc2nc(-c3cc(OC)c(OC)c(OC)c3)cc(C(=O)NCC(=O)Nc3ccc(C(C)=O)cc3)c2c1,89%
